For twelve molecules, growth results are on record in PubChem BioAssay (NCI).

Structures are written as SMILES. Compounds without any hit were thinned out: in the full panel of roughly 83,000, 20% have a hit.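 Each cell line was grown in a 96-well plate and treated with one concentration of compound for 48 hours. Values below 10 were considered active.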 Activity calls are given as the source filed them.

In this test the test system is MDA-MB-468 breast. In words: NCI-60 one-dose screen, 48 h (100 = growth as untreated, 0 = no growth, -100 = all killed). As to conditions: 10 µM unless noted.
On to `CNCCNc1nc2ccccc2c2c(=O)c3cc(OC)ccc3sc12`, for which the growth was 44.7% (inactive).
As for `CCc1cc(OC(=O)N2CCC(N3CCCCC3)CC2)ccc1Nc1cc(-c2ccc(-n3cccn3)cc2)[nH]n1`, the growth is 84.4% (inactive).
As to `Cc1ccc(-c2nnc(SCc3nc(N)nc(Nc4ccccc4F)n3)n2-c2ccccc2)cc1`, the growth is 86.5% (inactive).
Under `Cc1c(C(N)=O)sc2ncn(CC(=O)Nc3ccc(Cl)cc3)c(=O)c12` stands 92.1% (inactive).
Regarding `C/C=C/[C@@H]1C=C[C@@H]2C[C@H](C)CC[C@H]2[C@]1(C)/C(O)=C1/C(=O)[C@H](CO)N(C)C1=O`, the growth is 65.5% (inactive).
On to `COCCOCCCl`, for which the growth is 102% (inactive).
`Cn1cc(-c2csc(-c3c[nH]c4ccccc34)n2)c2ccnc(Cl)c21`: the growth is -9.03% (active).
With `Cn1cc(-c2ccc3ncc(-c4ccc(CC(=O)Nc5cc(C(C)(C)C)no5)cc4)nc3c2)cn1`, the growth is 48.9% (inactive).
Under `O=c1[nH][nH]c(=O)c2cc([N+](=O)[O-])ccc12` stands 109% (inactive); under `COc1cc(NC(C)CCCNC(=O)CCC(=O)NCCCNCCCCCCCCNCCCNC(=O)CCC(=O)NCCCC(C)Nc2cc(OC)cc3cccnc23)c2ncccc2c1` (configuration not stated), 16.8% (inactive); under `COc1ccc(Oc2nc(Nc3ccc(N4CCOCC4)nc3)ncc2NC(=O)c2cc(OC)cc(OC)c2)cc1`, 82.1% (inactive).
Turning to `CCc1ccc(NC(=O)N[C@@H](Cc2cccc(F)c2)C(=O)N[C@@H]2C(=O)N3CCC[C@H]3C(=O)N3CCCC[C@H]3C(=O)N[C@@H](CO)C(=O)N3C[C@H](C)C[C@H]3C(=O)O[C@H]2C)c(F)c1`, the growth is -7.85% (active).
